GalR3 antag – human GalR3 antagonism. O60755. HEK293 GalR3-CNG cAMP membrane potential fluorescence; galR3 body fused to GalR1 C-terminus. inhibition, % at 3 µM. actives 0.44% (n = 360,000). AID 651719;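 active = inhibition above the screen-wide average plus 3 SD, cut at about 13% in these data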;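 also: forskolin and galanin both at EC90 stimulate the cells; cAMP rise reported by CNG channel membrane potential dye signal; 0% = forskolin plus galanin with DMSO and 100% = forskolin alone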
Target sequence (O60755 1-299 limits assumed): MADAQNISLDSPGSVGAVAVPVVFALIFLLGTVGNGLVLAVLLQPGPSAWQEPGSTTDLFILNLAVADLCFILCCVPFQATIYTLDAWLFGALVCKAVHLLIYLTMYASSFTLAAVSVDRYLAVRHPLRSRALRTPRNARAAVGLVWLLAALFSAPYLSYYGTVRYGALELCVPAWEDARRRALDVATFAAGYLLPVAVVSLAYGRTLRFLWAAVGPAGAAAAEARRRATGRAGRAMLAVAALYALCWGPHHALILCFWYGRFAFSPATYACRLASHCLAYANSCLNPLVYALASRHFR
Gli-Sufu block – Gli-Sufu pathway antagonism; actives 0.74% (n = 340,000); Sufu-KO-LIGHT fibroblasts, Gli luciferase reporter luminescence; AID 588413; inhibition, % at 5 µM;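 active = inhibition above about 55%, limit read from the data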;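 also: 0% = DMSO-treated cells and 100% = wells with medium but no cells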
SMARCA2 activ – activators of SMARCA2 function | MG213 cells, MMTV-luciferase reporter, dexamethasone, overnight | activation, % at 9.1 µM | actives 1% (n = 370,000) | AID 652017; in the data active = activation above about 7.8%;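 also: 0% = vehicle wells and 100% = reference activator wells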
FXN GAA850 act – increases GAA850 frataxin promoter reporter activity; HEK293 lucGAA850 FXN promoter luciferase reporter, 24 h; percent of 10 µM SAHA response; activation, % at 6 µM; actives 0.56% (n = 360,000);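 active = activation above the average of all compounds screened plus 3 SD, cutoff fixed separately per campaign, cut at about 7.5% in these data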;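 also: 0% = DMSO wells and 100% = 10 µM SAHA wells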
H9c2 protect – modulators protecting cardiomyocytes from myocardial damage | H9c2 cardiomyocytes, H2O2 injury protection, ATPLite, 2 h | actives 0.63% (n = 360,000) | AID 588492 | protection from H2O2 cell death, % at 20 µM;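 active = compounds giving at least 50% protection of heart cells from peroxide-induced death in the single-dose screen, raw or plate-pattern-corrected value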;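 also: 0% = DMSO wells with peroxide and 100% = DMSO wells without peroxide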
NR2F2 inh – NR2F2 (human) inhibition, primary screen; actives 0.7% (n = 370,000); AID 686940; P24468; inhibition, % at 8.6 µM; HEK293T NGFI-A luciferase reporter, luminescence;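 active = inhibition above a per-plate cutoff, mean inhibition of test wells between control levels plus 3 SD, cut at about 38% in these data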;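 also: cells cotransfected with COUP-TFII expression vector driving the NGFI-A reporter; 0% = median of COUP-TF2 test wells and 100% = reporter-only cells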
Target sequence (P24468 whole entry, looked up): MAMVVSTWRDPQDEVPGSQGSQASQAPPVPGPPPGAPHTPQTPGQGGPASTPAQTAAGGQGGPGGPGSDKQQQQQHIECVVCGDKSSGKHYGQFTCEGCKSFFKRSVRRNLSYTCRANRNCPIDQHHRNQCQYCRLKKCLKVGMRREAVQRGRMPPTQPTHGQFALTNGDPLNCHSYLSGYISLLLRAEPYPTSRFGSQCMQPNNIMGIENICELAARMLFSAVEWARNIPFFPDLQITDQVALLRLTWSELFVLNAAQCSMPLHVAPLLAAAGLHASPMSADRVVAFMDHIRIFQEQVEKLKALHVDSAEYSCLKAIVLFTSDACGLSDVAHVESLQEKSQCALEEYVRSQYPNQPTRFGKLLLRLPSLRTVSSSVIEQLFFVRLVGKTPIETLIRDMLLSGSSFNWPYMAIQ
SMARCA2 act conf – SMARCA2 activation, confirmation screen | activation, % at 9.1 µM | MG213 cells, MMTV-luciferase with dexamethasone, luminescence, overnight; MG213 cells expressing E1A, Rb sequestered; DMSO wells 0%, reference activator 100% | shares compounds with SMARCA2 activ | actives 30% (n = 3,500);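 active = activation above its plate's cutoff, the mean activation of tested wells plus 3 SD, cut at about 7.9% in these data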
VP16 Luc act – activates GAL4-VP16 luciferase, flagging SMARCA2 activator hits | shares compounds with SMARCA2 activ | HEK293 GAL4-VP16 pG5luc reporter, luciferase luminescence; scaled: DMSO wells 0%, SAHA wells 100% | activation, % at 9.1 µM | actives 41% (n = 3,500) | AID 686939;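 active = activation above the solvent-only control well mean plus 3 SD, averaged across control plates, cut at about 5.2% in these data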
Starred values were filed as active, the others as inactive; / = no result shown. Rows were chosen to be rich in hits. Some 3.4% of all compounds tested hit in one or more screens of this group.

SMILES	GalR3 antag	Gli-Sufu block	SMARCA2 activ	FXN GAA850 act	H9c2 protect	NR2F2 inh	SMARCA2 act conf	VP16 Luc act
N/C(=N\OC(=O)CC(c1ccccc1)c1ccccc1)c1cccnc1	-1.8	0.7	-4.4	-0.4	4.3	4.4	/	/
COc1ccccc1N(Cc1cc(=O)[nH]c2ccccc12)C(=O)c1ccccc1	-1.0	-13.4	9.8*	-3.2	21.7	-3.8	-2.4	0.0
COC(=O)NCC(C)OC(=O)Nc1ccc(Cl)cc1 (centres undefined)	-3.4	-21.8	-1.9	4.5	-4.0	-30.1	/	/
O=C(Nc1nnc(C(F)(F)F)s1)c1cccnc1	-5.5	-38.1	9.0*	0.7	-5.6	-19.3	3.0	9.3*
OCCCN=c1cc(-c2ccccc2)oc2ccc(Cl)cc12	1.8	-36.9	12.4*	0.3	7.6	-28.8	37.1*	6.3*
CCCCC(=O)Nc1cc(C(=O)NCCc2ccccc2)ccc1Cl	-8.5	-77.4	8.2*	2.4	1.4	-27.7	7.0	8.8*
CC(C)(C)OC(=O)C[C@@H]1C/C=C\C[C@@H](CC(=O)NCCO)C(=O)NC[C@@H](c2ccccc2)OC1=O	-6.4	-8.0	-0.2	-0.1	11.9	5.0	/	/
O=C(Nc1ccccc1Cl)N1CCN(c2ccc3nnc(-c4ccccc4)n3n2)CC1	/	31.3	/	1.4	42.8	/	/	/
O=C(Nc1cccc(-c2ccc(N3CCOCC3)nn2)c1)c1cccc(Cl)c1	-2.8	/	9.4*	1.9	11.8	-33.6	5.3	7.0*
Cc1cccc(NC(=O)/C=C/c2cccs2)n1	-3.9	-103.5	11.6*	4.1	-10.2	-43.8	8.2*	7.9*
COc1ccc(CN(C)C(=O)Cc2ccc(OC)c(S(=O)(=O)N3CCOCC3)c2)cc1	-1.4	3.3	-3.9	-0.4	2.1	-2.4	/	/
CCOC(=O)c1cnc(SCC(=O)c2ccccc2)nc1N	-1.2	-100.7	14.1*	3.6	-4.3	-45.0	13.5*	9.0*
Brc1ccc(-c2cn3ccccc3n2)cc1	-5.5	-120.8	14.6*	1.2	-17.5	-55.6	3.2	11.3*
O=C(Cn1cncn1)N/N=C/c1cccc(Cl)c1	-3.0	-3.2	8.3*	0.3	1.4	-6.1	0.7	-1.0
Cc1ccc2nc(Cl)c(C3CC(c4cccs4)=NN3S(C)(=O)=O)cc2c1 (centres undefined)	-2.5	-2.3	11.1*	2.3	-6.0	-19.3	-1.3	0.6
CCCCN(C(=O)C(C)Oc1ccc(Cl)cc1)c1c(N)n(CCCC)c(=O)[nH]c1=O (centres undefined)	1.3	7.7	8.2*	0.1	-0.3	-4.3	-0.7	-1.8
CC(=O)N(NC(=O)c1ccc(C)cc1)C1CC(=O)N(c2ccccc2Cl)C1=O (centres undefined)	0.2	-1.4	-2.1	3.1	5.2	6.9	/	/
Nc1ccc(C(=O)NN2C(=O)[C@H](Cl)C2c2ccc(Cl)cc2)cc1 (some centres undefined)	-2.1	10.1	8.3*	-0.9	-8.8	-17.1	-14.9	1.1
CC(=O)c1cc(-c2ccc3c(c2)OCO3)c(=O)n2c1CCC2	/	/	-1.1	/	/	-22.6	/	/
C=CS(=O)(=O)c1sc(Cl)c(N2CCOCC2)c1[N+](=O)[O-]	5.8	-5.8	11.5*	5.5	-31.6	2.3	-8.5	4.1
COc1ccc(CN(C)C(=O)CCc2ccc(S(=O)(=O)N3CCCCCC3)cc2)c(OC)c1	-3.0	-2.2	-0.6	1.7	-5.6	4.6	/	/
O=C(CSc1nnc(COc2ccc(Br)cc2)o1)NC1CCCCC1	-6.4	-20.7	0.0	-0.2	-4.8	5.7	/	/
O=C(O)COc1ccc(/C=N/n2c(COc3ccccc3)nc3ccccc3c2=O)cc1	-4.4	-8.4	2.6	1.3	-1.6	-3.9	/	/
Cc1ccc(-c2nnc(-c3cc(C)on3)o2)cc1	-4.5	-50.4	9.0*	0.4	-12.3	-28.1	7.0	9.2*
C(=C\c1nc(-c2ccccc2)no1)/c1ccccc1	-5.0	/	8.9*	6.0	-14.1	-41.9	9.3*	9.1*
SMILES	GalR3 antag	Gli-Sufu block	SMARCA2 activ	FXN GAA850 act	H9c2 protect	NR2F2 inh	SMARCA2 act conf	VP16 Luc act
COc1ccccc1C(=O)n1ccc2ccc(-c3ccc4ccn(Cc5ccc(C#N)cc5)c4c3)cc21	/	/	-0.2	/	/	-4.1	/	/
COCCNC(=O)c1cc(-c2ccc3c(c2)OCO3)on1	-5.7	-63.7	-0.6	2.1	-6.7	-44.8	/	/
O=C(CC(c1ccccc1)c1cc(Br)ccc1O)NCCN1CCOCC1 (centres undefined)	-2.5	5.7	-1.8	-0.9	-3.5	-2.8	/	/
Fc1ccc(OCc2nc3ccccc3s2)cc1	-5.3	-67.8	9.1*	2.1	-10.9	-68.3	7.3	11.5*
C[C@H]1CCCCO[C@@H](CN(C)CC2CC2)[C@@H](C)CN([C@@H](C)CO)C(=O)c2cc(NS(=O)(=O)c3ccccc3)ccc2O1	-7.7	/	-5.2	/	/	-6.3	/	/
O=C(Nc1ccc(Br)cn1)c1ccc2ccccc2c1	-7.4	-70.4	9.3*	0.6	-2.9	-14.6	11.9*	13.6*
COc1ccc2[nH]c(=O)c(C(c3nnnn3C(C)(C)C)N(Cc3ccco3)CC3CCCO3)cc2c1 (centres undefined)	-2.6	4.6	11.6*	-3.0	5.5	-26.9	-3.3	0.9
COCC(=O)NCc1nc2ccccc2[nH]1	1.9	2.6	-2.7	-0.7	-1.2	-10.1	/	/
COc1ccc(NC(=O)COC(=O)c2c3c(nc4ccccc24)CCCC3)cc1	-2.3	35.5	-1.9	-1.8	13.9	14.9	/	/
Cc1cc(C)cc(NC(=O)CCc2c(C)nn(-c3ccc(N4CCCCC4)nn3)c2C)c1	3.0	-29.8	10.6*	3.3	4.5	-17.9	3.0	6.3*
COc1cc2nc(Nc3ccc(C)c(Cl)c3)nc(N)c2cc1OC	-12.0	25.4	9.5*	-3.0	-19.5	-0.6	-6.6	-0.6
CCOC(=O)C1(CCOc2ccccc2)CCN(Cc2cccc(OCCO)c2)CC1	-13.1	24.3	-2.0	0.8	-5.2	28.8	/	/
CSc1nsc(SCC(=O)Nc2ccccc2)n1	-7.5	-6.3	8.8*	2.2	-8.9	-14.2	5.5	0.7
Cc1ccccc1NC(=O)Nc1nc2ccc(S(C)(=O)=O)cc2s1	3.9	-47.4	9.2*	0.8	-1.3	-34.5	2.9	4.5
N/C(=N\NS(=O)(=O)c1cc(C(F)(F)F)cc(C(F)(F)F)c1)c1ccccn1	-4.6	0.3	0.3	-0.8	15.2	-0.6	/	/
